The text below walks through data of PubChem BioAssay (EPA / NIEHS).

Each structure is given as a SMILES string. Some structures have more than one record in an assay (separate samples or runs), and their calls can disagree. Active and inactive are the calls of the source. The calls were made as follows: active = hit-call score of the fitted dose curve at least 0.9, where 1 is the maximum; inactive = score below 0.9.

By AC50 is commonly meant the midpoint of the concentration-response curve, whichever way the signal moves.

Read-out in assay [1]: Interleukin-6 (IL6), IL6 (gene 3569)
Kind of assay: BSK_CASM3C_IL6: BioMAP Diversity Plus: CASM3C Assay for Interleukin-6 (IL6) Biomarker Activity for (AID 2283040). The conditions noted are these: primary human coronary artery smooth muscle cells; actives raise or lower the signal.

Read-out in assay [2]: Tissue plasminogen activator (tPA), PLAT (gene 5327)
Kind of assay: BSK_BE3C_tPA: BioMAP Diversity Plus: BE3C Assay for Tissue plasminogen activator (tPA) Biomarker Activity (AID 2283041).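 Also: tPA level quantified by ELISA one day after compound addition.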 As to conditions: primary human bronchial epithelial cells; actives raise or lower the signal. The gist of the method: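 Human primary bronchial epithelial cells were dosed with chemical and tPA biomarker levels measured by ELISA 24 hours later. Activity was fitted bidirectionally against DMSO as negative control and baseline.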

Read-out in assay [3]: Interleukin-8 (IL8), CXCL8 (gene 3576)
Description: BSK_CASM3C_IL8: BioMAP Diversity Plus: CASM3C Assay for Interleukin-8 (IL8) Biomarker Activity (AID 2283042).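 Also: IL-8 protein level quantified by ELISA.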 The conditions noted are these: primary human coronary artery smooth muscle cells; actives raise or lower the signal.

Read-out in assay [4]: Human Leukocyte Antigen - DR isotype (HLADR), HLA-DRA (gene 3122)
Description: BSK_CASM3C_HLADR: BioMAP Diversity Plus: CASM3C Assay for Human Leukocyte Antigen - DR isotype (HLADR) Biomarker Activity (AID 2283043).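 Also: cell-surface HLA-DR protein level quantified by ELISA.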 The conditions noted are these: primary human coronary artery smooth muscle cells; actives raise or lower the signal.

Read-out in assay [5]: Macrophage colony-stimulating factor (MCSF), CSF1 (gene 1435)
Kind of assay: BSK_CASM3C_MCSF: BioMAP Diversity Plus: CASM3C Assay for Macrophage colony-stimulating factor (MCSF) Biomarker Activity (AID 2283044).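 Also: M-CSF protein amount quantified by ELISA after 24 h exposure.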 The conditions noted are these: primary human coronary artery smooth muscle cells; actives raise or lower the signal.

Read-out in assay [6]: Low-density lipoprotein receptor (LDLR), LDLR (gene 3949)
Kind of assay: BSK_CASM3C_LDLR: BioMAP Diversity Plus: CASM3C Assay for Low-density lipoprotein receptor (LDLR) Biomarker Activity (AID 2283045).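 Also: LDLR protein level on the cell surface quantified by ELISA.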 The conditions noted are these: primary human coronary artery smooth muscle cells; actives raise or lower the signal.

Read-out in assay [7]: Monocyte Chemoattractant Protein-1 (MCP1), CCL2 (gene 6347)
Kind of assay: BSK_CASM3C_MCP1: BioMAP Diversity Plus: CASM3C Assay for Monocyte Chemoattractant Protein-1 (MCP1) Biomarker Activity (AID 2283046).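 Also: MCP-1 level quantified by ELISA 24 h after dosing.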 As to conditions: primary human coronary artery smooth muscle cells; actives raise or lower the signal.

The nature of assay [8]: BSK_CASM3C_Proliferation: Cell Proliferation Assessment in the BioMAP Diversity Plus: CASM3C Assay (AID 2283047).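 Also: sulforhodamine B total protein stain as relative cell number at 560 nm; sub-confluent cells exposed 48 h before staining; fitted both ways against DMSO so gain or loss of cell number.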 The conditions noted are these: primary human coronary artery smooth muscle cells.
Read-out in assay [9]: Monokine induced gamma interferon (MIG), CXCL9 (gene 4283)
Description: BSK_CASM3C_MIG: BioMAP Diversity Plus: CASM3C Assay for Monokine induced gamma interferon (MIG) Biomarker Activity (AID 2283048).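 Also: MIG protein level measured by ELISA.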 The conditions noted are these: primary human coronary artery smooth muscle cells; actives raise or lower the signal.

Read-out in assay [10]: serum amyloid A (SAA), SAA1 (gene 6288)
Kind of assay: BSK_CASM3C_SAA: BioMAP Diversity Plus: CASM3C Assay for serum amyloid A (SAA) Biomarker Activity (AID 2283049).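 Also: SAA protein level quantified by ELISA.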 The conditions noted are these: primary human coronary artery smooth muscle cells; actives raise or lower the signal.

The nature of assay [11]: BSK_CASM3C_SRB: Viability Assessment in the BioMAP Diversity Plus: CASM3C Assay (AID 2283050).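 Also: total protein by SRB staining as cytotoxicity measure in parallel cultures.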 As to conditions: primary human coronary artery smooth muscle cells.
Read-out in assay [12]: Thrombomodulin, THBD (gene 7056)
Kind of assay: BSK_CASM3C_Thrombomodulin: BioMAP Diversity Plus: CASM3C Assay for Thrombomodulin Biomarker Activity (AID 2283051).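 Also: thrombomodulin protein level measured by ELISA 24 h after dosing.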 As to conditions: primary human coronary artery smooth muscle cells; actives raise or lower the signal.

Read-out in assay [13]: Tissue Factor, F3 (gene 2152)
Kind of assay: BSK_CASM3C_TissueFactor: BioMAP Diversity Plus: CASM3C Assay for Tissue Factor Biomarker Activity (AID 2283052).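 Also: cell surface tissue factor protein level read by ELISA.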 The conditions noted are these: primary human coronary artery smooth muscle cells; actives raise or lower the signal.

Read-out in assay [14]: Interferon-gamma inducible Protein 10 (IP10), CXCL10 (gene 3627)
Kind of assay: BSK_hDFCGF_IP10: BioMAP Diversity Plus: hDFCGF Assay for Interferon-gamma inducible Protein 10 (IP10) Biomarker Activity (AID 2283053). The conditions noted are these: primary human foreskin fibroblasts; actives raise or lower the signal. The method, boiled down:
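Human foreskin fibroblast primary cells (hDFCGF system) were dosed with chemical and assayed at 24 h; IP-10 measured by ELISA. Activity fitted bidirectionally relative to DMSO negative control as baseline.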

Read-out in assay [15]: Urokinase-type plasminogen activator receptor (uPAR), PLAUR (gene 5329)
Kind of assay: BSK_CASM3C_uPAR: BioMAP Diversity Plus: CASM3C Assay for Urokinase-type plasminogen activator receptor (uPAR) Biomarker Activity (AID 2283054).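 Also: cell-surface uPAR protein level quantified by ELISA.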 The conditions noted are these: primary human coronary artery smooth muscle cells; actives raise or lower the signal.

Read-out in assay [16]: Vascular cell adhesion molecule 1 (VCAM1), VCAM1 (gene 7412)
Kind of assay: BSK_CASM3C_VCAM1: BioMAP Diversity Plus: CASM3C Assay for Vascular cell adhesion molecule 1 (VCAM1) Biomarker Activity (AID 2283055).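 Also: VCAM-1 protein level quantified by ELISA on the cells.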 The conditions noted are these: primary human coronary artery smooth muscle cells; actives raise or lower the signal.

Read-out in assay [17]: Collagen III, COL3A1 (gene 1281)
Description: BSK_hDFCGF_CollagenIII: BioMAP Diversity Plus: hDFCGF Assay for Collagen III Biomarker Activity (AID 2283056). As to conditions: primary human foreskin fibroblasts; actives raise or lower the signal. The gist of the method: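 ELISA readout of Collagen III in human dermal (foreskin) fibroblasts, taken 24 h post-treatment. Gain or loss relative to DMSO vehicle fitted in both directions.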

Read-out in assay [18]: Epidermal growth factor receptor (EGFR), EGFR (gene 1956)
Description: BSK_hDFCGF_EGFR: BioMAP Diversity Plus: hDFCGF Assay for Epidermal growth factor receptor (EGFR) Biomarker Activity (AID 2283057). As to conditions: primary human foreskin fibroblasts; actives raise or lower the signal. The gist of the method: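 Primary human foreskin fibroblasts were exposed to compound for 24 h, after which cell-surface EGFR was quantified by ELISA. Activity was fitted bidirectionally against the DMSO negative control as baseline.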

Read-out in assay [19]: Interleukin-8 (IL8), CXCL8 (gene 3576)
Kind of assay: BSK_hDFCGF_IL8: BioMAP Diversity Plus: hDFCGF Assay for Interleukin-8 (IL8) Biomarker Activity (AID 2283058). The conditions noted are these: primary human foreskin fibroblasts; actives raise or lower the signal. The gist of the method: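 IL-8 levels read by ELISA at 24 hours after dosing human skin fibroblast cultures. Parallel SRB staining assessed overt cytotoxicity, and gain or loss of signal was fitted against DMSO control.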

The nature of assay [20]: BSK_hDFCGF_Proliferation: Cell Proliferation Assessment in the BioMAP Diversity Plus: hDFCGF Assay (AID 2283059).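 Also: curves fitted for both rise and fall of signal versus DMSO baseline.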 As to conditions: primary human foreskin fibroblasts. The gist of the method: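 Total protein read at 560 nm after 0.1% SRB staining of TCA-fixed human skin fibroblasts, […]. Activity is fitted in both directions relative to DMSO as baseline.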

Regarding `ClC(Cl)c1ccccc1`, the outcome in assay [1], in [2], in [3], in assay [4], in assay [5] and in [6] was inactive. In addition, the outcome in assay [7], in [8], in [9], in [10], in assay [11] and in assay [12] was inactive. Also, the outcome in assay [13], in assay [14], in [15], in [16], in assay [17] and in assay [18] was inactive. Besides, the outcome in [19] and in assay [20] was inactive.

In the case of `CCOC(=O)c1ccccc1C(=O)OCC`, the outcome in assay [1], in assay [2], in assay [3], in [4], in assay [5] and in assay [6] was inactive. Also, the result in assay [7], in assay [8], in assay [9], in assay [10], in [11] and in assay [12] was inactive. The outcome in assay [13], in assay [14], in [15], in assay [16], in assay [17] and in assay [18] was inactive. The outcome in [19] and in assay [20] was inactive.

For the compound `CCC1(c2ccccc2)C(=O)N=C(O)NC1=O` (stereo unspecified), the result in assay [1], in assay [2], in assay [3], in assay [4], in assay [5] and in assay [6] was inactive. The result in assay [7], in assay [8], in assay [9], in assay [10], in assay [11] and in assay [12] was inactive. In addition, the outcome in [13], in assay [14], in assay [15], in assay [16], in [17] and in assay [18] was inactive. The outcome in [19] and in assay [20] was inactive.

Take `ClC(Cl)=C(c1ccc(Cl)cc1)c1ccccc1Cl`: the result in assay [1], in [2], in [3], in assay [9], in [10] and in assay [12] was inactive. The AC50 is 26.1 µM (active) in assay [4]; 16.7 µM (active) in assay [5]; 23.5 µM (active) in assay [6]; 20 µM (active) in [7]; 30 µM (active) in [8]; 28.2 µM (active) in assay [11]. Besides, the AC50 in assay [13] is 24 µM (active); in [14], 3.72 µM (active); in [15] it was 32.6 µM (active); in [16], 20 µM (active); in assay [17], 2.45 µM (active); in [18], 4.82 µM (active). Further, the results for the AC50 in assay [19] and in assay [20] were 4.15 µM (active) and 0.742 µM (active), respectively.

Regarding `Nc1cc2c3c(c1)C(c1ccccc1)=N[C@@H](NC(=O)c1cccnc1)C(=O)N3CC2`, the result in assay [1], in assay [2], in [3], in assay [4], in assay [5] and in assay [6] was inactive. Also, the result in assay [7], in [8], in assay [9], in assay [10], in [11] and in assay [12] was inactive. Also, the outcome in assay [13], in assay [14], in assay [15], in assay [16], in [17] and in assay [18] was inactive. For the same compound, the outcome in assay [19] and in assay [20] was inactive.

Regarding `COP(=O)(CCC(=O)NCO)OC`, the AC50 in assay [1] was 1.56 µM (active); in assay [4], 0.3 µM (active). In addition, the outcome in assay [1], in assay [2], in [3], in assay [4], in [5] and in assay [6] was inactive. Besides, the result in assay [7], in assay [8], in assay [9], in assay [10], in assay [11] and in [12] was inactive. Moreover, the result in [13], in assay [14], in assay [15], in [16], in assay [18] and in assay [19] was inactive. For the same compound, in [20], the result was inactive.

Take `FC(F)(F)C(F)(C(F)(F)F)C(F)(F)C(F)(F)CC1CO1` (stereo unspecified): the outcome in assay [1], in [2], in [3], in assay [4], in assay [5] and in assay [6] was inactive. Also, the result in assay [7], in assay [8], in [9], in [10], in assay [11] and in assay [12] was inactive. The outcome in assay [13], in assay [14], in assay [15], in assay [16], in assay [17] and in assay [18] was inactive. Besides, the outcome in assay [19] and in assay [20] was inactive.
